From PubChem
HTT cytoprotect – qHTS Multiplex Assay to Identify Dual Action Probes in a Cell Model of Huntington: Cytoprotection (ATP). Potency, µM (doses to about 56.4 µM), usual class: activators. 0.14% of 230,000 active. PC12 HTT-Q103 induced, cytoprotection, ATP luminescence, 40 h; further: nearly all actives have a fitted effect of over 45% in size
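Quantitative HTS on tebufenozide-induced (100 nM) PC12 cells expressing HTTQ103 exon 1–GFP; compounds tested as a concentration series; survival measured via cellular ATP.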
JMJD2E inh – qHTS Assay for Inhibitors of Human Jumonji Domain Containing 2E (JMJD2E). Lysine-specific demethylase 4E (Homo sapiens), B2RXH2. JMJD2E catalytic domain, FDH-coupled NADH fluorescence (FDH is formaldehyde dehydrogenase). Potency, µM (top dose mostly 57.1 µM), actives largely listed as inhibitors. 1.6% of 230,000 active. AID 2147, 2009; active means well fitted inhibition curve with a large enough effect, not every such curve was filed as active; inconclusive means small, poorly fitted or top-dose-only effect, or another doubt; inactive means no such curve, though single readings can be large or run the other way; further: nearly all actives have a fitted effect of over 50% in size
HttQ103 aggreg – qHTS Multiplex Assay to Identify Dual Action Probes in a Cell Model of Huntington: Aggregate Formation (GFP); PC12 HttQ103-GFP aggregates, Acumen cytometry, 40 h; 1.1% of 220,000 active; Potency, µM (doses to about 46.1 µM), hits mostly inhibitors; further: nearly all actives have a fitted effect of over 60% in size
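Read-out: GFP aggregate count by laser scanning cytometer (488 nm excitation, 500-530 nm emission, 1–25 µm objects >6 SD above background). Cells: PC12, inducible HTTex1-Q103-GFP, 100 nM tebufenozide; compounds titrated.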
CBFb RUNX1 block – qHTS Assay for Compounds Blocking the Interaction Between CBF-beta and RUNX1 for the Treatment of Acute Myeloid Leukemia; Runt-related transcription factor 1 (Homo sapiens) + Core-binding factor subunit beta …; AlphaScreen CBFb-His/RUNX1-biotin binding, biochemical; Potency, µM (doses to about 59.8 µM), hits mostly inhibitors; 230,000 tested, under 10 active; AID 1477, 2009
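Read-out: AlphaScreen. Format: His-CBF-beta with biotinylated RUNX1 (30 nM each) preincubated 20 min, compound 15 min, Ni-chelate plus streptavidin beads 90 min; room temperature throughout.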
ALDH1A1 inh – qHTS Assay for Inhibitors of Aldehyde Dehydrogenase 1 (ALDH1A1); Purified ALDH1A1, NADH fluorescence, propionaldehyde substrate; Potency, µM (doses to about 75.3 µM), usual class: inhibitors; 7.3% of 220,000 active; active means well fitted inhibition curve with a large enough effect, not every such curve was filed as active; inconclusive means small, poorly fitted or top-dose-only effect, or another doubt; inactive means no such curve, though single readings can be large or run the other way
Target sequence (P00352 whole entry, looked up): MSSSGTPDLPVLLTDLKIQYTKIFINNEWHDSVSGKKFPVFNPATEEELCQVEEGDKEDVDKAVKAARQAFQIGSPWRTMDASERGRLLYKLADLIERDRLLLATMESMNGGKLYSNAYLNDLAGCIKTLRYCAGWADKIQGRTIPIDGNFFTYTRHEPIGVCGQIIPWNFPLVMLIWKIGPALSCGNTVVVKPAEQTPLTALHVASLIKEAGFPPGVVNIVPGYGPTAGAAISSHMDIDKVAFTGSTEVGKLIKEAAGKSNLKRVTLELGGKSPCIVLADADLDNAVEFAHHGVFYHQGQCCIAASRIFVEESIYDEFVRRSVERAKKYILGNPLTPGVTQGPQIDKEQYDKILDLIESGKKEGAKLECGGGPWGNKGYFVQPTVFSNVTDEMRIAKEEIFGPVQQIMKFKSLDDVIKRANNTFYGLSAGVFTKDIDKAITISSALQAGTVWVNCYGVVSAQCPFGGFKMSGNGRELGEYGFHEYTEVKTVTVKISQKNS
HPGD block – qHTS Assay for Inhibitors of HPGD (15-Hydroxyprostaglandin Dehydrogenase). Potency, µM, hits mostly inhibitors. 15-hydroxyprostaglandin dehydrogenase [NAD(+)] (Homo sapiens), P15428. 4.3% of 150,000 active. AID 894, 2007. purified HPGD, NADH fluorescence kinetic, PGE2 substrate; active means well fitted inhibition curve with a large enough effect, not every such curve was filed as active; inconclusive means small, poorly fitted or top-dose-only effect, or another doubt; inactive means no such curve, though single readings can be large or run the other way
Target sequence (P15428 whole entry, looked up): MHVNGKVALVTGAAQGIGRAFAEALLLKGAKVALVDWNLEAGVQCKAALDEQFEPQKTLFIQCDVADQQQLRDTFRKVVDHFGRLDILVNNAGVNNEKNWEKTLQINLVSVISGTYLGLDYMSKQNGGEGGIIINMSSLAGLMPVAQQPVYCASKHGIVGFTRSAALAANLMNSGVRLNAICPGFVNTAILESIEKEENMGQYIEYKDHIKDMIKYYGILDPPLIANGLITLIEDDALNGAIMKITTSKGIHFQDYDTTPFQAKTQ
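20 nM HPGD preincubated 15 min at room temperature with compound in 50 mM Tris-HCl pH 8, 0.01% Tween 20. Started with 1 mM NAD+ and 30 uM prostaglandin E2; NADH fluorescence (360/450 nm) read 5 times over 30-s intervals, last minus first.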
Large screens that a line does not name were inactive. This is a sample that favours compounds with a hit; in the whole collection about 9.8% have one here. Unless noted, the call rests on the fitted dose curve; in most records, active means well fitted curve in the direction sought with a large enough effect; inconclusive means small, poorly fitted or top-dose-only effect, or another doubt; inactive means no such curve, though single readings can be large; an effect the other way counts as inactive or inconclusive.

O=CN1CCc2scc[n+]2-c2ccccc21	JMJD2E inh inconclusive, ALDH1A1 inh 14µM
Cc1cc(C)cc(OCC(=O)NCC2CCCO2)c1 (centres undefined)	HPGD block 16µM
O=C1CC[C@@]23/C=C/C(=O)NCCCCNCCCNC(=O)/C=C/c4ccc(c2c4)OC3C1 (some centres undefined)	HTT cytoprotect inconclusive (no result: HttQ103 aggreg)
COc1ccc(C(=O)Nc2cc(Cl)ccc2OC(=O)c2ccc(OC)cc2)cc1	ALDH1A1 inh 1µM
CCn1c(SCC(=O)NCc2ccco2)nnc1-c1ccncc1	none (no result: HPGD block)
Cc1ccc(Nc2c(-c3ccccn3)nc3cccc(C)n23)cc1	HttQ103 aggreg 7.9µM (no result: CBFb RUNX1 block, HPGD block)
O=S(=O)(Nc1cc(S(=O)(=O)N2CCOCC2)ccc1N1CCOCC1)c1ccc2c(c1)OCCO2	none (no result: HPGD block)
CNC(=O)c1c(NC(=O)c2nc3ccccc3s2)sc2c1CCC2	ALDH1A1 inh inconclusive, HPGD block 28.2µM
Cc1cc(C)n(-c2nnc(NCc3ccc(Cl)cc3)nn2)n1	HttQ103 aggreg inconclusive, CBFb RUNX1 block inconclusive (no result: HPGD block)
CCOc1cc(C=O)ccc1OCC(N)=O	ALDH1A1 inh 11µM (no result: HPGD block)
O=c1cc(-c2cccc(O)c2)oc2ccc(O)cc12	ALDH1A1 inh inconclusive, HPGD block 7.1µM (no result: HttQ103 aggreg)
CCCNC(=O)c1nnsc1S(=O)(=O)c1ccc(Cl)cc1	HttQ103 aggreg inconclusive, ALDH1A1 inh 20µM (no result: HPGD block)
CC(=O)c1cccc(NC(=O)N2CCC(c3nnc(SCC(N)=O)n3C)CC2)c1	none
CC(C)NC(=S)N1CCN(Cc2ccc3c(c2)OCO3)CC1	ALDH1A1 inh 22µM (no result: HPGD block)
COc1cccc(NC(=O)CC2SC(=Nc3ccccc3)NC2=O)c1 (centres undefined)	none
O=C1CC(c2ccco2)Cc2nc(Nc3ccc(F)cc3)ncc21 (centres undefined)	HttQ103 aggreg inconclusive, ALDH1A1 inh 10µM
Cc1cc(C(=O)CN2C(=O)CCC2=O)c(C)n1Cc1ccccc1	ALDH1A1 inh 7.1µM
O=C(CC(=O)NC1CCCCC1)N/N=C/c1cccc2ccccc12	JMJD2E inh inconclusive, ALDH1A1 inh inconclusive, HPGD block inconclusive
Cc1nn(-c2ccccc2)c(Cl)c1C(=O)NCC(C)C	HPGD block 10µM
N#Cc1c(-c2cccs2)cc(C2CC2)nc1SCC(N)=O	JMJD2E inh inconclusive, ALDH1A1 inh inconclusive, HPGD block inconclusive
COc1cccc(NS(=O)(=O)c2ccc3c(c2)CCCN3C(C)=O)c1	ALDH1A1 inh inconclusive
CCN(CC)c1ccc(/C=C2\CCC(/C=C(\C#N)C(=O)Nc3ccccc3F)=C2N2CCOCC2)cc1	HttQ103 aggreg inconclusive, ALDH1A1 inh inconclusive, HPGD block 11µM
COc1ccc(Cn2nnnc2C(c2cc3cc(C)ccc3[nH]c2=O)N2CCOCC2)cc1 (centres undefined)	JMJD2E inh inconclusive, HttQ103 aggreg inconclusive, ALDH1A1 inh inconclusive, HPGD block inconclusive
NC(=O)C1=C[C@H](C2CCCCC2)C[C@H](OCc2ccc(CO)cc2)O1	ALDH1A1 inh inconclusive (no result: HPGD block)
Cc1ccc(-c2nn(C)c(=O)c3ccccc23)cc1CN1CCOCC1	none
COc1ccc(/C=N\NC(=O)c2cc(O)c(O)c(O)c2)cc1CN1CCN(c2ccc(F)cc2)CC1	JMJD2E inh 4µM, ALDH1A1 inh 13µM
CC[C@H](C)[C@H](NC(=O)[C@@H](NC(=O)CNC(=O)[C@@H](N)CC(C)C)[C@@H](C)O)C(=O)N1CCC[C@H]1C(=O)NCC(=O)O	none (no result: HTT cytoprotect, JMJD2E inh, HttQ103 aggreg, ALDH1A1 inh, HPGD block)
N#CC1=C(N)C(C#N)(C#N)C(c2cccnc2)C2CN(C(=O)OCc3ccccc3)CC=C12 (centres undefined)	JMJD2E inh inconclusive, HttQ103 aggreg inconclusive, ALDH1A1 inh inconclusive
OC(c1ccccc1)C1CN(Cc2ccccc2)CCC1(O)c1ccccc1 (centres undefined)	ALDH1A1 inh 20µM
COc1cc(CNc2nc(C)c([N+](=O)[O-])c(C)c2C#N)cc(OC)c1	HttQ103 aggreg inconclusive, ALDH1A1 inh 4µM
C=C(COC)C1=CCC(C(=O)OC)(C(=O)OC)[C@@H](C[N+](=O)[O-])c2ccccc21	none (no result: HttQ103 aggreg)
C=CCN(C(=O)CSC1=NC(=O)CN1C(C)=O)c1nc(C)c(-c2ccccc2)s1	JMJD2E inh inconclusive, HttQ103 aggreg inconclusive, ALDH1A1 inh 6.31µM (no result: HPGD block)
CC(=O)Nc1nc(SCc2ccc(Cl)cc2Cl)n[nH]1	HTT cytoprotect inconclusive (no result: HttQ103 aggreg)
O=C1/C(=C/c2ccc(F)cc2)SC(=S)N1Nc1ncc(C(F)(F)F)cc1Cl	ALDH1A1 inh inconclusive
COc1ccc2[nH]c3c(=O)n(CCCCC(=O)N4CCCC4)c(=S)[nH]c3c2c1	HPGD block 4.5µM
Cc1ccc(NC2CC(=O)N(c3ccc(C)cc3)C2=O)cc1 (centres undefined)	none
CCOC(=O)CN1C(=O)N[C@@H](c2ccc(Br)cc2)C(C(=O)OC)=C1C	none
CC(=O)C1=C(c2ccccc2)NC(=S)NC1c1ccc(O)c(O)c1 (centres undefined)	JMJD2E inh 22µM, HttQ103 aggreg inconclusive, ALDH1A1 inh inconclusive (no result: HTT cytoprotect, HPGD block)
COCCn1c(=O)c(C)nc2cnc(N3CCNCC3)nc21	ALDH1A1 inh inconclusive, HPGD block inconclusive (no result: JMJD2E inh, HttQ103 aggreg, CBFb RUNX1 block)
CCc1c(C)sc(NC(=O)c2ccco2)c1C(=O)N1CCOCC1	ALDH1A1 inh 22µM, HPGD block inconclusive
COc1cc2c3cc1Oc1cc(ccc1O)C[C@@H]1c4c(cc(OC)c(O)c4Oc4ccc(cc4)C[C@H]3[N+](C)(C)CC2)CC[N+]1(C)C	HTT cytoprotect inconclusive (no result: JMJD2E inh, HttQ103 aggreg, CBFb RUNX1 block)
CCNC(=S)N/N=C1\C(=O)c2cccc3cccc1c23	ALDH1A1 inh 10µM
CCN(CC)c1ccc(NC(=O)c2nc3nc(C)cc(C(F)F)n3n2)cc1	ALDH1A1 inh 11µM, HPGD block 22µM
CCc1ccc(N(C(=O)c2snc(C(N)=O)c2N)C(C(=O)NCCC(C)C)c2c[nH]c3ccccc23)cc1 (centres undefined)	none
CCc1ccc(CNCCNCC(C)O)cc1 (centres undefined)	none
CC(Oc1ccc(Cl)cc1Cl)c1nc(-c2ccc(NC(=O)c3cccnc3)cc2)no1 (centres undefined)	HttQ103 aggreg 7.9µM
S=C(Nc1ccc2cn[nH]c2c1)Nc1ccc(Cl)cc1Cl	JMJD2E inh inconclusive, ALDH1A1 inh 12.6µM (no result: HPGD block)
O=C(COC(=O)[C@@H]1CCCN1C(=O)c1cccs1)Nc1ccc(F)cc1[N+](=O)[O-]	none (no result: HPGD block)
CCCCn1c(/N=C/c2c[nH]c3ccccc23)nc2ccccc21	ALDH1A1 inh 25.1µM
Nc1c(C(=O)Nc2ccc(S(=O)(=O)N3CCCC3)cc2)sc2nc3ccc(OC(F)(F)F)cc3cc12	HttQ103 aggreg inconclusive
CC12CCC=CC1C(c1cccc(Br)c1)N(Cc1ccccc1)C2=O (centres undefined)	none (no result: HTT cytoprotect, JMJD2E inh, HttQ103 aggreg, ALDH1A1 inh, HPGD block)
